# Assay outcomes from PubChem.
# GRIN3A LBD mod: binders of NR3A ligand-binding domain, primary screen, biophysical, differential scanning fluorimetry, uHTS. Glutamate receptor ionotropic, NMDA 3A (GRIN3A) ligand-binding domain. NR3A LBD differential scanning fluorimetry, Tm shift; 0% = protein alone, 100% = glycine-bound protein. Tm shift relative to glycine control, % at 25 µM. 340,000 tested, 2.5% active;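 active = melting temperature shift of at least 10% of the positive control shift, at one fixed dose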
# FAS TE block: FAS thioesterase domain inhibitors, primary screen, biochemical, fluorescence intensity, uHTS. recombinant FAS-TE, OMFH fluorogenic substrate, fluorescence endpoint. inhibition, % at 15 µM. 360,000 tested, 0.67% active;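 active = compounds whose normalised, plate-corrected inhibition of enzyme fluorescence in the single-dose primary screen is 50% or more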;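 also: 0% = DMSO with enzyme and 100% = substrate without enzyme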
# Target sequence (P49327 whole entry, looked up, the tested form may be a part): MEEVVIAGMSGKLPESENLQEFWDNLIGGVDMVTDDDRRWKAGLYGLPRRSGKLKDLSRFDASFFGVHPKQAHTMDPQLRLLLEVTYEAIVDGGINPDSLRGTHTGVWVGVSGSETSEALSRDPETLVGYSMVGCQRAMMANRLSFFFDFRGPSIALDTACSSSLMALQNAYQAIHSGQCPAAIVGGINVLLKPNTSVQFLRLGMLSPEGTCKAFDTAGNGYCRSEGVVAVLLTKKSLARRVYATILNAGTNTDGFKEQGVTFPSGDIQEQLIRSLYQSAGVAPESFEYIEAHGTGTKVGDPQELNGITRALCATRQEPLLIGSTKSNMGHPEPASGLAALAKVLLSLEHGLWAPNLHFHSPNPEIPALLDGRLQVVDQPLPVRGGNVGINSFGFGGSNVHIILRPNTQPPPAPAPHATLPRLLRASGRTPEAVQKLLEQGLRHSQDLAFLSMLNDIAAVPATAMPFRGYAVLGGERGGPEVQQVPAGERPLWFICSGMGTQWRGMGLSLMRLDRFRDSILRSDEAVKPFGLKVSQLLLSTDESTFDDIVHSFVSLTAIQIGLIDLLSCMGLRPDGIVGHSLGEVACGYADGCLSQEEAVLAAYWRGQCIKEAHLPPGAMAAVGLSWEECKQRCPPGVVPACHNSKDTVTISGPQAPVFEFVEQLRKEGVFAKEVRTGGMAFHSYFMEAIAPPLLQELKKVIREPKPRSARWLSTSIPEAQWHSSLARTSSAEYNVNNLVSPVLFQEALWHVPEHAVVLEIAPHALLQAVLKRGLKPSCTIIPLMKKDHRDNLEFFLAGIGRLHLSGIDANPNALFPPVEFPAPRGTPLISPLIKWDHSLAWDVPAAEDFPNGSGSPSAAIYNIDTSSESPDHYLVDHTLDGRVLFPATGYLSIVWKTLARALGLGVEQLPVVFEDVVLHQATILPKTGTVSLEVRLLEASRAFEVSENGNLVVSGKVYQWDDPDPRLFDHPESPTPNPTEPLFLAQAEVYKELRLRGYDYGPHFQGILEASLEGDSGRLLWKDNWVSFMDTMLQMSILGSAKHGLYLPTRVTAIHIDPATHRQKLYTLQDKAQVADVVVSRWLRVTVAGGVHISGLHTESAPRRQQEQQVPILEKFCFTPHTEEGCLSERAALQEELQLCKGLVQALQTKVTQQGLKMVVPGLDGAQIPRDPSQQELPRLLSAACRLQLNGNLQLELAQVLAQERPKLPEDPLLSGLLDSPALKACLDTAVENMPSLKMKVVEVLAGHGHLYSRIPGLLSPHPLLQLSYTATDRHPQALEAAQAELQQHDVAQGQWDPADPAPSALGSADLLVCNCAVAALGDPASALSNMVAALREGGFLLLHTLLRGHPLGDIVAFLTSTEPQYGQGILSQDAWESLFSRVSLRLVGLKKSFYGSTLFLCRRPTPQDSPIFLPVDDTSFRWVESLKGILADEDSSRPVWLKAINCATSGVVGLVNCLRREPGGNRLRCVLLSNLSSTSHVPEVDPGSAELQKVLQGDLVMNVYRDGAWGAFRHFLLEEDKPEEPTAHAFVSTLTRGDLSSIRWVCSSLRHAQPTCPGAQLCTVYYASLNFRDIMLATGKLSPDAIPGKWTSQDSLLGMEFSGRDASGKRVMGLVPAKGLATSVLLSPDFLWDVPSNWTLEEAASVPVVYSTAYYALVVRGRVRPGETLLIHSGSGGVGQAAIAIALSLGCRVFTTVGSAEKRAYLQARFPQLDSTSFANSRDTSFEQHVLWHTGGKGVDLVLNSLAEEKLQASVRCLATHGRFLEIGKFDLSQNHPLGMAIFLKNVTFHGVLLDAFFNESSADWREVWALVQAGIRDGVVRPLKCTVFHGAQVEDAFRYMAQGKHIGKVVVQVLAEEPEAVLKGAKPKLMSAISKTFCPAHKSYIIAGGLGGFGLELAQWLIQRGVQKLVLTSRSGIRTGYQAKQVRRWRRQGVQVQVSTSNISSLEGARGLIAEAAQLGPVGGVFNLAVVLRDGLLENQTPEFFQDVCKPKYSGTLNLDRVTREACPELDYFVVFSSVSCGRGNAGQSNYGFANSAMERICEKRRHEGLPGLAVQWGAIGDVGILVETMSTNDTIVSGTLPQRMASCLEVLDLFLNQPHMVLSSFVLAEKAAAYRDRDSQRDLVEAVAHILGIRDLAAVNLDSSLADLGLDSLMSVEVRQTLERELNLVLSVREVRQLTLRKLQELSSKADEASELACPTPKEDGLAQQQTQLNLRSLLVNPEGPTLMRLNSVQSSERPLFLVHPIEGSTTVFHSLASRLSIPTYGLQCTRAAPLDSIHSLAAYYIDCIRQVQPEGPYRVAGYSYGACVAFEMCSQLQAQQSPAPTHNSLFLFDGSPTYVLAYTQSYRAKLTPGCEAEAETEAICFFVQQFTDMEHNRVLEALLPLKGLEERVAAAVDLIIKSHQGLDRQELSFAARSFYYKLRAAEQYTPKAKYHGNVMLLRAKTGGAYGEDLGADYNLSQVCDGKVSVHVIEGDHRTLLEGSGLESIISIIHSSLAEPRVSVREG
# MPTP block: mitochondrial permeability transition pore inhibitors, primary screen, biochemical, isolated mouse mitochondria, absorbance. 360,000 tested, 1.4% active. Ca2+ swelling absorbance, 30 min. inhibition, % at 10 µM;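 active = inhibition of 50% or more, scaled per plate between neutral and stimulator controls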;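 also: 0% = DMSO wells given calcium and 100% = 1 mM EGTA wells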
# beta cell repl: inducers of MIN6 beta-cell proliferation, primary screen, ATP luminescence, uHTS | AID 2380, 2010 | 330,000 tested, 0.29% active | MIN6 cells proliferation, ATPlite luminescence, 48 h; cells starved in 0.2% serum; 100% = growth in 10% serum | proliferation, % at 10 µM;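 active = compounds whose signal lies at least 3.5 SD above the mean of all wells on their plate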;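 also: 0% = DMSO-treated cells in low-serum medium and 100% = 10% serum control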
# p-CIP stab down: p/CIP-EGFP fusion destabilizers, primary screen, fluorescence, F442A cells; Q05BA5; AID 1984, 2009; decrease of EGFP signal, % at 10 µM; 290,000 tested, 0.01% active; 16 h;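 active = EGFP signal decrease of at least 30% at 10 µM or well 3 SD below plate mean, unless failing retest; inactive = the rest, including hits failing retest or dose response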
# FAS-TE conf: FAS thioesterase domain inhibitors, confirmation, biochemical, fluorescence intensity, single concentration. shares compounds with FAS TE block. recombinant FAS-TE, OMFH fluorogenic substrate. inhibition, % at 15 µM. 2,300 tested, 45% active. AID 624325, 2012;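 active = compounds inhibiting the enzyme by at least 50% at 15 µM in any one of the replicates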;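 also: 0% = enzyme with DMSO only and 100% = wells lacking enzyme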
# MPTP counter: fluorescence retest of MPTP screen hits in isolated mitochondria, single concentration. shares compounds with MPTP block. membrane potential, Rhodamine 123 fluorescence. inhibition, % at 10 µM. 5,000 tested, 78% active. AID 624504, 2012; in the data active = inhibition above about 22%;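 also: 0% = DMSO vehicle and 100% = positive control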
# An asterisk follows results filed as active; . = not tested or not shown. An excerpt weighted towards active compounds, which were near 4.1% of everything screened.
SMILES,GRIN3A LBD mod,FAS TE block,MPTP block,beta cell repl,p-CIP stab down,FAS-TE conf,MPTP counter
Cn1c(=O)c2[nH]c(COc3ccc(C(C)(C)C)cc3)nc2n(C)c1=O,-3.4,68.7*,95.9*,-7.4,-31.4,70.3*,70.1*
CCOC(=O)C(=O)/C(=C\N(C)C)c1onc(-c2ccccc2Cl)c1C(=O)OC,-0.8,-6.2,2.2,-1.7,-15.6,.,.
Cc1ccccc1CS(=O)(=O)c1nnc([C@H](CC(C)C)NC(=O)OC(C)(C)C)o1,1.3,51.7*,75.0*,-5.5,-6.0,54.7*,-3.1
CCOc1ccc(-c2csc(/C(C#N)=C\c3ccc(O)c([N+](=O)[O-])c3)n2)cc1,7.7,72.1*,73.1*,0.0,-12.3,60.6*,70.3*
CCC1=NN(C(=O)c2cccc(Br)c2)C(O)(c2ccc(Br)cc2)C1 (stereo not given),4.6,51.9*,83.5*,-5.9,3.7,47.1,89.5*
CCN(C[C@H]1N[C@@](Cc2ccccc2)(C(=O)OC)[C@H]2C(=O)N(Cc3ccccc3)C(=O)[C@@H]12)C(=O)Nc1ccc(Cl)cc1,17.2*,59.6*,63.4*,-4.8,.,35.6,100.5*
CC(C)Cn1c(SCC(=O)N2CC(=O)Nc3ccccc32)nc2ccccc21,1.1,-5.4,-0.1,-0.8,7.1,.,.
CN1C(=O)/C(=C/c2cc(N=Nc3ccccc3)ccc2O)SC1=S,372.4*,58.5*,95.2*,-4.3,-12.7,14.2,61.3*
CCCc1nc2ccc(C)cn2c1Cc1ccsc1,.,-4.4,-0.1,.,.,.,.
CC(CCc1ccccc1)NC(=O)COC(=O)c1cc(NS(=O)(=O)c2ccc(Cl)c([N+](=O)[O-])c2)ccc1O (stereo not given),22.1*,54.6*,99.6*,-6.3,13.5,61.7*,88.8*
O=C(NCc1ccc(Cl)cc1)C1=Cc2cc(Cl)ccc2OC1,0.8,63.5*,78.1*,-0.6,-2.6,40.4,89.3*
COc1cc(C=NCc2ccccc2)ccc1O,.,-4.2,-0.2,.,.,.,.
CC1=C(C(=O)N(C)C)CC(CC(=O)NC2CCCCC2)C(=O)N1Cc1ccc(F)cc1 (stereo not given),.,-12.0,1.7,.,.,.,.
O=C(CN1C(=O)S/C(=C\c2ccccc2)C1=O)Nc1cc([N+](=O)[O-])ccc1O,23.3*,81.2*,57.8*,-0.9,-13.5,81.6*,79.1*
CC1(c2ccccc2)CC(C)(C)N2C(=O)/C(=C3\SC(=S)NC3=O)c3cccc1c32 (stereo not given),-6.1,77.5*,101.5*,.,4.4,9.7,63.3*
COC(=O)Nc1nnc(-c2ccncc2)s1,1.5,-8.1,-4.3,-0.2,-9.8,.,.
COc1cc(OC)c(NC(=S)Nc2cccc(C(C)=O)c2)cc1Cl,-1.6,6.4,3.8,-0.7,1.2,.,.
Fc1nc(F)c(F)c(NCCCNc2c(F)c(F)nc(F)c2F)c1F,3.3,55.0*,92.6*,-6.7,4.4,57.4*,94.5*
CNC(=O)N(O)C1N(NC(=O)Nc2ccccc2)C(=S)SC1(C)C (stereo not given),-0.2,-13.6,2.1,-1.5,.,.,.
O=C1NC(=S)S/C1=C\c1cc2ccccc2nc1N1CCCCC1,-1.5,68.7*,72.7*,-3.3,-12.9,51.0*,66.8*
Cc1cc(/C=C(\C#N)C(=O)NCCc2c[nH]c3ccccc23)c(C)n1C,-3.1,8.4,-0.5,0.2,-3.1,.,.
COc1ccc2nc(N3CCCCC3)c(/C=C3\SC(=S)NC3=O)cc2c1,-2.3,62.0*,76.1*,-4.2,-8.3,23.9,43.6*
COc1ccc(NC(=O)/C(C#N)=C\c2cc(C)n(-c3ccc(Oc4ccc([N+](=O)[O-])cn4)cc3)c2C)cc1,-4.4,2.7,0.2,-3.8,-20.6,.,.
Cn1c(=O)n(C)c2cc([N+](=O)[O-])c(N3CCN(S(=O)(=O)c4ccc(C(C)(C)C)cc4)CC3)cc21,0.4,72.9*,54.3*,-4.3,-7.8,20.3,70.8*
Cc1ccc(S(=O)(=O)N2C3CCCCC3O[C@H]2CC(=O)c2cccs2)cc1 (stereo not given in full),.,.,0.1,.,.,.,.
SMILES,GRIN3A LBD mod,FAS TE block,MPTP block,beta cell repl,p-CIP stab down,FAS-TE conf,MPTP counter
C[C@@H]1CN([C@@H](C)CO)S(=O)(=O)c2ccc(-c3ccccc3)cc2O[C@@H]1CN(C)Cc1ccccc1C(=O)O,.,-7.0,-2.1,.,.,.,.
CCOC(=O)C1(C)CCCN(C(=O)c2cc(C)oc2C)C1 (stereo not given),.,-7.1,-0.7,.,.,.,.
COc1ccc(C(=O)/C(C#N)=N/Nc2ccc([N+](=O)[O-])cc2)cc1,16.9*,58.7*,99.9*,-6.1,-13.8,19.3,86.5*
O=[N+]([O-])c1cccc(S(=O)(=O)Nc2nc3ccccc3nc2Nc2cccc(S(=O)(=O)N3CCCCC3)c2)c1,-4.3,82.5*,59.5*,.,-16.7,16.8,30.2*
O=C(Nc1ncc(S(=O)(=O)c2ccc([N+](=O)[O-])cc2)s1)c1cccc2ccccc12,10.8*,55.8*,54.1*,-2.9,5.6,6.6,79.0*
Cc1cccc(NS(=O)(=O)c2ccc(C)c(C(=O)NNC(=O)c3csc(N4CCOCC4)n3)c2)c1,1.8,1.3,0.2,.,.,.,.
Cc1nnc(SC(C(=O)Nc2ccc(Cl)c([N+](=O)[O-])c2)c2ccccc2)[nH]c1=O (stereo not given),5.1,51.8*,74.0*,-0.4,0.1,53.1*,50.5*
O=C(NC(Nc1ncc(S(=O)(=O)c2ccc([N+](=O)[O-])cc2)s1)(C(F)(F)F)C(F)(F)F)c1ccc(Cl)cc1,9.8,60.7*,99.7*,-5.5,-4.8,43.6*,86.8*
O=C(NCCc1cccc(Cl)c1)c1ccc(Cl)c([N+](=O)[O-])c1,-6.7,71.9*,81.4*,0.0,-1.4,50.3*,93.5*
COc1ccccc1NC(=O)NCCc1c[nH]c2ccccc12,-3.5,-0.2,1.7,-2.9,4.1,.,.
COc1cc(/C=N/NC(=O)c2cc(-c3ccccc3)nc3ccccc23)ccc1O,5.6,9.7,0.1,1.1,-2.4,.,.
O=C1/C(=C/c2ccc(O)c([N+](=O)[O-])c2)SC(=S)N1Cc1ccccc1,497.7*,86.0*,72.7*,-5.7,-16.5,10.9,55.2*
C[C@H](CO)N1C[C@H](C)[C@@H](CN(C)Cc2ccc(C(=O)O)cc2)Oc2ncc(Br)cc2C1=O,.,-11.0,-0.2,.,.,.,.
